High-throughput results: PubChem BioAssay, Broad Institute
PD-1 reverse act = activators reversing PD-1 mediated T-cell inhibition; primary human CD4 T cells, PD-L1 beads, CellTiter-Glo 96 h; activation, % (test concentration not listed); 29,000 tested, under 10 active; call rule not given here;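 further: 0% = median vehicle wells and 100% = positive control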
NOMO-1 viab = STK33 inhibitor candidate reducing NOMO-1 cell viability. inhibition, % (no concentration beside the values). hit rate 7.5% among 37,000. NOMO-1 AML viability, CellTiter-Glo luminescence, 72 h; in the data active means inhibition above about 80%; inconclusive means no clear call, values can overlap the other calls
Shh pathway inh = Sonic Hedgehog pathway inhibition; Shh-LIGHT2 Gli-luciferase reporter, 30 h; inhibition, % (concentration not given with the values); hit rate 2.1% among 22,000;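 active means mean inhibition across valid replicates above about 65%, limit read from the data; inconclusive means mean under the limit, yet half or more replicates past it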;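 further: pathway switched on by Shh-conditioned medium diluted 1 in 25 in low serum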
* = called active by the depositor; ? = inconclusive; nt = no result given. A selection: hits, their analogues and other compounds. The true share with any hit is near 7.7%.

SMILES	PD-1 reverse act	NOMO-1 viab	Shh pathway inh
COc1ccccc1NC(=O)C1=C(C)Nc2ncnn2C1c1ccc(C(=O)O)cc1 (configuration not stated)	1	20	nt
C[C@H]1CN([C@@H](C)CO)C(=O)Cc2cc(NC(=O)CCCCCC(=O)Nc3ccccc3N)ccc2O[C@@H]1CN(C)CC1CC1	2	21	nt
COc1ccc(NC(=O)Nc2ccc3c(c2)CC(=O)N([C@@H](C)CO)C[C@H](C)[C@@H](CN(C)Cc2ccc(-c4ccccc4)cc2)O3)cc1	nt	13	5
O=C(Cn1ccc([N+](=O)[O-])n1)NCc1ccccn1	-1	2	nt
C[C@H]1CN([C@@H](C)CO)C(=O)Cc2cc(NC(=O)CCCCCC(=O)Nc3ccccc3N)ccc2O[C@@H]1CN(C)CC1CCCCC1	0	102*	nt
COc1ccc(S(=O)(=O)Nc2ccc3c(c2)C(=O)N([C@@H](C)CO)C[C@@H](C)[C@@H](CN(C)Cc2ccc(Cl)c(Cl)c2)O3)cc1	-3	114*	?
COc1ccc(CN(C)C[C@@H]2Oc3c(NC(=O)Nc4ccc(C(F)(F)F)cc4)cccc3C(=O)N([C@@H](C)CO)C[C@H]2C)cc1	-8	116*	15
C[C@H]1CN([C@@H](C)CO)C(=O)Cc2cc(NC(=O)Nc3ccccc3)ccc2O[C@@H]1CN(C)Cc1ccc(Cl)c(Cl)c1	0	31	20
C[C@H](CO)N1C[C@H](C)[C@@H](CN(C)Cc2ccc(C(=O)Nc3ccccc3N)cc2)Oc2ccc(NC(=O)Nc3ccc(F)cc3)cc2C1=O	0	31	nt
O=C(CCCN1C(=O)c2ccccc2C1=O)Nc1ccc(F)c(Cl)c1	1	-22	nt
CCOC(=O)COc1ccc(-c2nc3c([nH]2)c(=O)n(C)c(=O)n3C)cc1OC	2	149*	nt
CN1C(=O)C(C(=O)NC(C)(C)C)C2CC1(C)Oc1ccccc12 (configuration not stated)	2	-4	-33
NC(=NCc1ccc(Cl)cc1Cl)NC(=O)c1nc(Cl)c(N)nc1N	nt	120*	58
C=CCNc1sc(N)c(C#N)c1C(=O)c1ccc(Br)s1	0	-27	-10
O=C(CSc1nnc(-c2ccc(Cl)cc2Cl)o1)Nc1ccc([N+](=O)[O-])cc1	nt	32	nt
CNC(=O)c1ccc2nc(N)sc2c1	0	40	-27
O=C(CN1CCCc2ccccc21)Nc1ccc(Cl)c(Cl)c1	0	39	37
C[C@@H]1CN([C@@H](C)CO)C(=O)c2cccc(NC(=O)c3ccc(-c4nccs4)cc3)c2O[C@H]1CN(C)Cc1ccccc1	-5	88*	1
C[C@H](CO)N1C[C@H](C)[C@@H](CN(C)Cc2ccc(Oc3ccccc3)cc2)Oc2c(NC(=O)Nc3ccc4c(c3)OCO4)cccc2C1=O	nt	60	39
O=C(O)Cn1cc(C(=O)C2CCCCC2)c2ccccc21	0	-11	nt
COCCNC(=O)c1ccccc1-c1nc(-c2ccc(Cl)cc2)no1	1	37	nt
COc1ccc(NC(=O)Nc2cccc3c2O[C@H](CN(C)S(=O)(=O)c2ccc(C)cc2)[C@H](C)CN([C@H](C)CO)C3=O)cc1	0	25	15
Cc1noc(C)c1S(=O)(=O)N(C)C[C@H]1Oc2ccc(NC(=O)Nc3ccc(C(F)(F)F)cc3)cc2CC(=O)N([C@@H](C)CO)C[C@H]1C	-1	92*	nt
N#CCCN(CCC#N)C(=O)c1cc(-c2ccccc2)nc2ccccc12	nt	17	nt
Oc1ccc(CCCCC(CCc2ccc(O)cc2)O[C@@H]2OC[C@@H](O)[C@H](O)[C@H]2O)cc1 (some centres not stated)	nt	nt	14
SMILES	PD-1 reverse act	NOMO-1 viab	Shh pathway inh
C[C@@H]1CN([C@@H](C)CO)C(=O)Cc2cc(NC(=O)Nc3ccc(C(F)(F)F)cc3)ccc2O[C@@H]1CN(C)S(=O)(=O)c1ccc(Cl)cc1	-7	104*	26
CCOC(=O)c1cc(C#N)c(Nc2ccccc2OC)nc1C(F)(F)F	4	23	-30
COc1c(-c2ccccc2)oc2c(CC=C(C)C)c3c(c(OC)c2c1=O)C=CC(C)(C)O3	nt	28	-8
CCCCCC(=O)O[C@]1(C(C)=O)CCC2C3CCC4=CC(=O)CC[C@]4(C)C3CC[C@@]21C (some centres not stated)	nt	110*	96*
C/C=C(/C)C(=O)O[C@H]1[C@H](OC(=O)/C(C)=C\C)[C@]2(CO)[C@H](O)C[C@]3(C)C(=CCC4[C@@]5(C)CC[C@H](OC6OC(C(=O)O)C(O)C(OC7OC(C)C(O)C(OC8OC(CO)C(O)C(O)C8O)C7O)C6O)C(C)(C)C5CC[C@]43C)[C@@H]2CC1(C)C (some centres not stated)	-38	122*	99*
COC(=O)c1ccc(C)c(NC(=O)CN(c2ccc(Cl)c(Cl)c2)S(C)(=O)=O)c1	-2	108*	nt
CC(=O)c1cccc(NC(=O)COc2ccccc2C(=O)Nc2ccccc2C#N)c1	-5	71	nt
Cc1cc(C)cc(NC(=O)CSC2CC(=O)N(c3ccc(F)cc3)C2=O)c1 (configuration not stated)	-2	-14	nt
Cc1ccc(S(=O)(=O)Nc2ccc3c(c2)CC(=O)N([C@H](C)CO)C[C@@H](C)[C@@H](CN(C)Cc2ccc(Cl)c(Cl)c2)O3)cc1	-5	116*	35
C[C@@H]1CN([C@H](C)CO)C(=O)c2cccc(NC(=O)Nc3ccc(F)cc3)c2O[C@@H]1CN(C)C(=O)Nc1cccc2ccccc12	1	56	-126
CN(C)c1ccc(C(=C2C=CC(=[N+](C)C)C=C2)c2ccc(N(C)C)cc2)cc1	nt	112*	97*
CC(C)(C)NC(=O)CSc1nnc(-c2ccccc2Cl)n1-c1ccccc1	nt	14	nt
Cc1cccc(OCC(=O)Nc2ccccc2N2CCN(S(C)(=O)=O)CC2)c1C	-2	6	nt
Cc1cc2ncn(CC(O)COc3ccccc3Cl)c2cc1C (configuration not stated)	-4	?	nt
C[C@@H]1CN([C@H](C)CO)C(=O)Cc2cc(NC(=O)Nc3ccc4c(c3)OCO4)ccc2O[C@@H]1CN(C)S(=O)(=O)c1ccccc1	nt	3	9
CC1(C)CC[C@]2(C(=O)O)CC[C@]3(C)C(=CCC4[C@@]5(C)CC[C@H](O[C@@H]6O[C@H](C(=O)O)[C@@H](O[C@@H]7OC[C@@H](O)[C@H](O)[C@H]7O)[C@H](O)[C@H]6O)C(C)(C)C5CC[C@]43C)C2C1O (some centres not stated)	-2	-5	-18
COC(=O)C1=C(Nc2ccc(F)cc2F)CSC1	-1	-1	-1
O=C(N1CCCc2ccccc21)C(F)(F)F	0	-6	20
O=C(Nc1cccc(NS(=O)(=O)c2cccc([N+](=O)[O-])c2)c1)c1cccs1	nt	30	nt
C[C@H](CO)N1C[C@H](C)[C@H](CN(C)Cc2ccc(C(=O)Nc3ccccc3N)cc2)Oc2c(NC(=O)C3CC3)cccc2C1=O	-1	122*	nt
COC(=O)C(CC(C)C)NS(=O)(=O)c1ccc(-c2nnc(SC)n2C)s1 (configuration not stated)	0	119*	3
COc1ccc2c(c1)OCC(Cc1ccc(OC)c(OC(C)=O)c1)C2=O (configuration not stated)	nt	108*	3
NC(=O)CSc1ncn(-c2ccccc2)n1	1	-1	nt
C[C@H]1CN([C@@H](C)CO)C(=O)c2cc(NC(=O)Nc3ccc(C(F)(F)F)cc3)ccc2O[C@H]1CN(C)CC1CCCCC1	-10	105*	44
CCC(=O)OCC(=O)[C@@]1(OC(=O)CC)[C@@H](C)CC2C3CCC4=CC(=O)C=C[C@]4(C)C3(F)[C@@H](O)C[C@@]21C (some centres not stated)	nt	0	25
